A number with no mark means an inactive call. Active and inactive are the calls of the source. Calls follow the shape of the dose curve; as a rule, active = well fitted curve in the direction sought with a large enough effect in the repeat runs; inconclusive = weak or mixed curves; inactive = flat fitted curve, though single readings scatter.
Experiment: qHTS assay to test for compound auto fluorescence at 535 nm (green) in HepG2 cells (AID 720675)
Settings: green autofluorescence 485/535 nm, 1 h; series mostly up to 91.3 µM; fluorescence, % of fluorescein control: at the top concentration
Source text: National Center for Advancing Translational Sciences [NCATS]
NIH Chemical Genomics Center [NCGC]
U.S. Environmental Protection Agency [EPA]
National Institutes of Environmental Health Sciences [NIEHS]
National Toxicology Program [NTP]
U.S. Food and Drug Administration [FDA]
Compound auto fluorescence often interferes with screening of the compound library against various biological targets and signaling pathways. Some of these compounds may have fluorophoric properties. Such properties may interfere with the assay outputs resulting in false positives and/or negatives. To decrease such complications and ensure the compound activities are relevant in terms of biological response, the Tox21 10K compound library was screened for auto fluorescence.
From the fluorophores used as reporter signals in our screening assays, the auto fluorescence equivalencies of compounds against three fluorophores have been evaluated: Triamterene, Fluorescein and Rose Bengal sodium for blue, green and red fluorescence, respectively. The fluorescence intensities were measured using Excitation/Emission wavelengths at 405/460nm, 485/535nm and 540/590nm for blue, green and red labels, respectively. This assay includes the green fluorescence data.
Tox21 Assay Protocol Summary:
2,000 HepG2 cells in 5 uL of culture medium (MEM containing 10% FBS) per well were dispensed into black wall/clear bottom 1536-well plates using a Multidrop Combi Dispenser (ThermoFisher Scientific, Waltham, MA). The assay plates were incubated overnight at 37 C to allow cell attachment to the well bottom, followed by the transfer of 23 nL compound or DMSO vehicle by a pintool work station (Kalypsys , San Diego, CA). After the assay plates were incubated for 1 hr at 37 C and 5% CO2, fluorescence intensities in the assay plates were measured by an Envision (PerkinElmer, Shelton, CT) plate reader using three labels for measuring blue, green and red fluorescence at […] 460, 535 and 590 nm respectively.
% is scaled to controls: 0 for no effect and ±100 for the full control effect.

Row | Compound | outcome | fluorescence, % of fluorescein control
1 | CN(C)c1ccc(O)c2c1C[C@H]1C[C@H]3[C@H](N(C)C)C(=O)C(C(N)=O)=C(O)[C@@]3(O)C(=O)C1=C2O | inactive | –
2 | OCc1ccccc1 | inactive | –
3 | CCCCOC(=O)c1ccc(N)cc1 | inactive | –
4 | O=C(O)CCCCCCCCC(=O)O | inactive | –
5 | Brc1ccc(Br)c(Br)c1 | inactive | –
6 | COC(=O)c1cccnc1 | inactive | –
7 | CCOC(=O)c1ccc(N)cc1 | inactive | –
8 | COc1ccc(N)c(C)c1 | inactive | –
9 | O=C(O)c1ccc(S(=O)(=O)N(Cl)Cl)cc1 | inactive | –
10 | O=S(=O)(O)c1ccc(N=Nc2c(O)ccc3cc(S(=O)(=O)O)ccc23)cc1 | inactive | –
11 | COc1ccc([N+](=O)[O-])cc1N | inactive | –
12 | CC1(C)CC(N)CC(C)(CN)C1 (stereo not given) | inactive | –
13 | CC(=O)OC1CC(C)OC(C)O1 (stereo not given) | inactive | –
14 | CCCCC(C=O)CC (stereo not given) | inactive | –
15 | C=Cc1ccc(C)cc1 | inactive | –
16 | O=C(OCC1CCC2OC2C1)C1CCC2OC2C1 (stereo not given) | inactive | –
17 | CC(C)=CCl | inactive | –
18 | CC(C)OC(=O)COc1ccc(Cl)cc1Cl | inactive | –
19 | Nc1nc(N)nc(-c2ccccc2)n1 | inactive | –
20 | C=C(C)C(=O)OCC(C)C | inactive | –

Row | Compound | outcome | fluorescence, % of fluorescein control
21 | CCCCCC(=O)O | inactive | –
22 | O=C1c2ccccc2CCc2ccccc21 | – | 0.138% [at 95.7 µM]
23 | CCOC(=O)n1ccn(C)c1=S | inactive | –
24 | CCCCCCCC=O | inactive | –
25 | CCCCCCCCCCO | inactive | –
26 | CCCCCCCO | inactive | –
27 | CSc1ccc(Cl)cc1 | inactive | –
28 | CCCCCCCCCCCC(=O)OC | inactive | –
29 | CN(C)c1ccc(Cc2ccc(N(C)C)cc2)cc1 | inactive | –
30 | COC(=O)CCCC(=O)OC | inactive | –
31 | O=[N+]([O-])c1ccc2nc[nH]c2c1 | inactive | –
32 | Clc1ccccn1 | inactive | –
33 | CCCOC(=O)c1ccccc1 | inactive | –
34 | CC(CCl)OP(=O)(OC(C)CCl)OC(C)CCl (stereo not given) | inactive | –
35 | CCOCC(=O)O | inactive | –
36 | Cc1ccc([N+](=O)[O-])cc1S(=O)(=O)O | inactive | –
37 | CCCCCCC=O | inactive | –
38 | CC(CCO)CC(C)(C)C (stereo not given) | inactive | –
39 | CCCCCCCCCCCCCCCCO | inactive | –
40 | Cc1ccc2ncccc2c1 | inactive | –
